From article PMC7819943, “Rice protein-binding microarrays: a tool to detect cis-acting elements near promoter regions in rice”
In all, about 68,000 sequences were measured (“fluorescence intensity (a.u.)”: median about 9,100, highest 2% from about 16,000 on). Many of the other results were omitted from the sample, so the highest values are more common in it than they were.

Molecular target: OsWRKY34 (Oryza sativa, UniProt Q0JBA9 1-250)
Assay: protein-binding microarray (RPBM); PBS, 2% BSA, 51.3 ng/ul salmon testes DNA, 50 uM zinc acetate, 200 nM TF, 25 C, 1 h; high values mean tight binding
Settings: protein: recombinant; tags: N-terminal polyhistidine and DsRed monomer fusion (pET32a); label: CyDye5-dUTP incorporated in the synthesized complementary strand; 3' TTTTT single-stranded linker to array surface; dsDNA, one strand shown
Outline: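 The binding signal for each feature is its fluorescence intensity in arbitrary units. An Axon 4000B scanner was used to read a custom Agilent array that had been made double-stranded with Cy5-dUTP primer extension, blocked with 2% BSA, incubated at 25 °C for 1 h with 200 nM protein in PBS, 2% BSA, salmon testes DNA and 50 µM zinc acetate, and washed. The protein was an N-terminal polyhistidine–DsRed transcription factor fusion from E. coli BL21-CodonPlus, purified on Ni–NTA.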

Chain of OsWRKY34 (Q0JBA9 entry or part of it): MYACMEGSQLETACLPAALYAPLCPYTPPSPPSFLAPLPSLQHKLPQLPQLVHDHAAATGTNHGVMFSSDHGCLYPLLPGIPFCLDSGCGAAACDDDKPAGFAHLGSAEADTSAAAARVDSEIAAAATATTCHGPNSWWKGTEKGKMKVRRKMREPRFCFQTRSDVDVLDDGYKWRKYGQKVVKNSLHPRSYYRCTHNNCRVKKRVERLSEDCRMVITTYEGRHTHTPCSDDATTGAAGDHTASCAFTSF

Row | Sequence | binding signal
1 | TTGTGGGAGGAGGGGATGGAATGATGATGACTCTGTTTTTCGGAGTCACCTAGTGCAG | 8200 fluorescence intensity (a.u.)
2 | ATATAGCCTACTACTAGCTCCAAATCATCTATAGTCAATGCGGAGTCACCTAGTGCAG | 8120 fluorescence intensity (a.u.)
3 | TCCCACCTTCCGCTCGTTTTTCTTGAGCATATGCTTCTCACGGAGTCACCTAGTGCAG | 10100 fluorescence intensity (a.u.)
4 | GGGTGTTTTCAGACGGAGAGAGGCGGCGGCGGCGGCGGGGCGGAGTCACCTAGTGCAG | 18500 fluorescence intensity (a.u.)
5 | ATACATATTTTTTTCTCTATTTCTGCCCAACATGTTTTTCCGGAGTCACCTAGTGCAG | 8950 fluorescence intensity (a.u.)
6 | ATTTGTTGTTTCATTTGTATTGTTTTGTGTTGGTTTATGTCGGAGTCACCTAGTGCAG | 8940 fluorescence intensity (a.u.)
7 | TCCTCTTCTTCTTCTTCTTCTTCTCGTGGGTGCAAGAAGCCGGAGTCACCTAGTGCAG | 8380 fluorescence intensity (a.u.)
8 | CATGTCACTATACTATTATATCCTATTATATCCTATAATACGGAGTCACCTAGTGCAG | 8100 fluorescence intensity (a.u.)
9 | GAGTGACATTTGGGGTGGTTTTTGCAATTTTCTCTAAATTCGGAGTCACCTAGTGCAG | 13000 fluorescence intensity (a.u.)
10 | TGTTAAAACACCCTTTTTCACTTTTCTAGCCGTTCACTTTCGGAGTCACCTAGTGCAG | 9280 fluorescence intensity (a.u.)
11 | TTTGTGTGTGTGTTGTTGGTCGGGTGGGGTCGCCGGCGCCCGGAGTCACCTAGTGCAG | 20100 fluorescence intensity (a.u.)
12 | GCCGTTGACTTTTTCTCACATATTTGACCATTCGTCTTATCGGAGTCACCTAGTGCAG | 45300 fluorescence intensity (a.u.)
13 | GGGTTATTCTTTGCATGATATTTGACGTTTTTTCTCGCTGCGGAGTCACCTAGTGCAG | 9920 fluorescence intensity (a.u.)
14 | TGTTTTTCCTGTGTTTTGCAATCCTCTGTTTTACACTTACCGGAGTCACCTAGTGCAG | 13000 fluorescence intensity (a.u.)
15 | GAGTTTTTACTTTGTAATGTTTGACCACTCGTCTTATTCACGGAGTCACCTAGTGCAG | 8880 fluorescence intensity (a.u.)
16 | AAGACATTGCATCAACCGTCTTGCCAATCTATGTTTTCTACGGAGTCACCTAGTGCAG | 8280 fluorescence intensity (a.u.)
17 | TGTCAGTCACTGTCCCCTTCGTGGTCGTCTTCGCCACTTCCGGAGTCACCTAGTGCAG | 9210 fluorescence intensity (a.u.)
18 | TTCCTTTTTCATCTTCTTTTCACATTTTTTCTTTATTTTTCGGAGTCACCTAGTGCAG | 12400 fluorescence intensity (a.u.)
19 | GGTCGCCGGATCGCGGGAGGGAGGGAGGGAGGGAGGGAGGCGGAGTCACCTAGTGCAG | 14100 fluorescence intensity (a.u.)
20 | GCTTGGGGTGGAATCGCGTGGACAGCGTGGGCCTCAGTCACGGAGTCACCTAGTGCAG | 12000 fluorescence intensity (a.u.)
21 | CTAGTTGTGTTTGTTAATTTCTTTCTATACATGGGTTACCCGGAGTCACCTAGTGCAG | 11700 fluorescence intensity (a.u.)
22 | CGTCTCTCCCGATCCGTCCCATCAAAAAGCAACACCAATACGGAGTCACCTAGTGCAG | 8530 fluorescence intensity (a.u.)
23 | AAACTACCATGGGACTTATATTGCTCCGGTTTTGATAGTTCGGAGTCACCTAGTGCAG | 8480 fluorescence intensity (a.u.)
24 | TGTACAGTTGGTTCTTTTCTTTTTTTTTTTCAGTTGAGTCCGGAGTCACCTAGTGCAG | 9330 fluorescence intensity (a.u.)
25 | TGACATTTAAATTCTGTTTCTCTCTTTGTGTTTTAGTTCCCGGAGTCACCTAGTGCAG | 9720 fluorescence intensity (a.u.)
26 | GACGTGGCTATGGGTGGGCGTTGCGAGCCGGCATTTTATACGGAGTCACCTAGTGCAG | 16400 fluorescence intensity (a.u.)
27 | TCCCACCCGCTGCCACCAAAACCCTCCCCGCGCCCGGTCCCGGAGTCACCTAGTGCAG | 10500 fluorescence intensity (a.u.)

Row | Sequence | binding signal
28 | AGGAGGGGTATTGTTGCTAATCTTGATTGTTTTACTCTTGCGGAGTCACCTAGTGCAG | 17000 fluorescence intensity (a.u.)
29 | CATTATTAAAATATATATGTGTTACATTCGGTATTATATTCGGAGTCACCTAGTGCAG | 8650 fluorescence intensity (a.u.)
30 | TTCTTGGCTTGGCTCCTCTGGTGTTCTTGTGCTCTGGGTTCGGAGTCACCTAGTGCAG | 9970 fluorescence intensity (a.u.)
31 | GGCGGTGGGTGGGTGGAGCCGTGGAGGGATGGAGGGAGGGCGGAGTCACCTAGTGCAG | 37900 fluorescence intensity (a.u.)
32 | TAGATAGGGGATGTATAGGACAAGAGAGAACACATGCATTCGGAGTCACCTAGTGCAG | 8690 fluorescence intensity (a.u.)
33 | GGTTCAAATTAACTTTTCAATCTTGGCTGTGTTTGGATCCCGGAGTCACCTAGTGCAG | 9630 fluorescence intensity (a.u.)
34 | TTATCAAAAGTACTTTTTAAGTATGACTTCTCCGTTTTTACGGAGTCACCTAGTGCAG | 8280 fluorescence intensity (a.u.)
35 | CTACATCTTCTCTCGCTATCTCTCTCTGTACTCTCTCTCTCGGAGTCACCTAGTGCAG | 11400 fluorescence intensity (a.u.)
36 | GTTGTCTAGTGCTTGCTATTCTTCTACTAGTAGTATTATACGGAGTCACCTAGTGCAG | 9570 fluorescence intensity (a.u.)
37 | CACCACCCCGGCCGCTTCCGCCACTTCACTCCACTCCACACGGAGTCACCTAGTGCAG | 13200 fluorescence intensity (a.u.)
38 | TGGTTTGGTTGTGGTAGATCTTTTTTACTTATTGCTACCACGGAGTCACCTAGTGCAG | 15800 fluorescence intensity (a.u.)
39 | CTGAAGTGAGGGAGGGGAGGAGGTGGTGGTGGTGGGGAAGCGGAGTCACCTAGTGCAG | 15600 fluorescence intensity (a.u.)
40 | GTCGCCATCTTCCCATCCCCGCGCCGCCGTCCACCATGAGCGGAGTCACCTAGTGCAG | 17200 fluorescence intensity (a.u.)
41 | GCCTCGTTTCCATCTCCGCCGCGCTCGCCGCGTTCACACTCGGAGTCACCTAGTGCAG | 11400 fluorescence intensity (a.u.)
42 | CCATATTTTAATGTATGACGCCATTGACTTTTTGTCCAACCGGAGTCACCTAGTGCAG | 14500 fluorescence intensity (a.u.)
43 | TTTTGACTTTCTCTTACACTGTTTGACCATTTATCTTATTCGGAGTCACCTAGTGCAG | 14000 fluorescence intensity (a.u.)
44 | CCCTCTATAAATGGTTCCTATCACAACCACAAACACCACACGGAGTCACCTAGTGCAG | 8240 fluorescence intensity (a.u.)
45 | TATATATATATATATATATATATATCTGATGCTCTCTTGCCGGAGTCACCTAGTGCAG | 31700 fluorescence intensity (a.u.)
46 | TTATAAGATGTTTTGACTTTGGTCAAAGTCAAACTATTTCCGGAGTCACCTAGTGCAG | 16600 fluorescence intensity (a.u.)
47 | GTGGGTTGGGGTCGGCGAGGGATCCGGGCGGCGGGGTATGCGGAGTCACCTAGTGCAG | 14000 fluorescence intensity (a.u.)
48 | ATATATATATATATATATATATTTTGTCTTGAGTGGTTTGCGGAGTCACCTAGTGCAG | 11700 fluorescence intensity (a.u.)
49 | CTTTTTTTTGGTTTGCCGTGTGGTGGGTTTCGGGTCCGCGCGGAGTCACCTAGTGCAG | 14500 fluorescence intensity (a.u.)
50 | GATTCATACAATTGTATGGTGTTAACATGGCGATTTTTTGCGGAGTCACCTAGTGCAG | 9120 fluorescence intensity (a.u.)
51 | TTTGTGTGTCTTGTTTATATGTGCACATATCTTGTCTTGTCGGAGTCACCTAGTGCAG | 8370 fluorescence intensity (a.u.)
52 | ACCTAATATTTCCCGTGTTCTCTTCTACGAAAACGTATTTCGGAGTCACCTAGTGCAG | 10500 fluorescence intensity (a.u.)
53 | TTGGTTGGTTGGTTTGGTGGGCGGCGGTGCCGGAGGAAGACGGAGTCACCTAGTGCAG | 21900 fluorescence intensity (a.u.)
54 | ACGCCGTTGACTTTTTTAAACATGTTTGACTGTTCGTCTTCGGAGTCACCTAGTGCAG | 38200 fluorescence intensity (a.u.)
